Consider 26 compounds from PubChem BioAssay (NCATS).

In assay [1] the test system is CRL-7250. Briefly: Cytotoxic Profiling of Annotated Libraries Using Quantitative High-Throughput Screening (AID 1296008). On max response: on the % scale 0 is the no-effect control and ±100 the full control effect. As to conditions: Five cell lines viability, CellTiter-Glo ATP luminescence, 48-72 h; stronger effect = lower value. The method in brief:
(§1)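 Compounds were pin-transferred onto cells and incubated 48 or 72 hr at 37 degree Celsius, 95% humidity. CellTiter-Glo was added, plates sat 10 min at room temperature, then ATP-coupled luminescence was imaged as the viability read-out.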
A general note: Cellular ATP, detected with luciferase, serves as a proxy for viable cell number.

Assay [2] deals with HEK293. Described as above. The settings on record: Five cell lines viability, CellTiter-Glo ATP luminescence, 48-72 h; stronger effect = lower value. Summed up: as §1
The test system of assay [3] is HaCat. The assay is described as above. The settings on record: Five cell lines viability, CellTiter-Glo ATP luminescence, 48-72 h; stronger effect = lower value. The method in brief: as §1
The test system of assay [4] is NIH3T3. Described as above. The settings on record: Five cell lines viability, CellTiter-Glo ATP luminescence, 48-72 h; stronger effect = lower value. The method in brief: as §1
Assay [5] concerns HACAT. In words: qHTS assay to identify novel small-molecules to repurpose for Merkel cell carcinoma treatment (AID 1296009). The settings on record: MCC and control cell lines, CellTiter-Glo viability, 72 h; at 44.8 µM (top of the series) unless noted. Summed up:
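Luminescence from CellTiter-Glo, read 10 min after addition at room temperature, reported viability following a 72 hr, 37 degree celsius treatment with NPC or MIPE compounds in titration; values normalized to plate controls.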
Background: In qHTS, concentration-response curves come from the screen itself.

Assay [6] concerns TAB109. Briefly: qHTS profiling for inhibitors of Plasmodium falciparum proliferation (AID 504749). Further: potency means the concentration at half of the fitted maximal effect. As to conditions: P. falciparum in erythrocytes, SYBR Green DNA, 72 h; series mostly up to 28.7 µM. The method in brief:
(§2)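 Fluorescence of SYBR Green-bound parasite DNA, read at 485/535 nm, served as the growth measure. Infected erythrocytes were cultured with compound 72 h; artemisinin (0.29 uM) and DMSO wells defined the normalization range.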

Assay [7] deals with TAB113. The assay is described as above. As to conditions: P. falciparum in erythrocytes, SYBR Green DNA, 72 h; series mostly up to 28.7 µM. The method in brief:
as §2

For assay [8], the system named is TAB165. Described as above. As to conditions: P. falciparum in erythrocytes, SYBR Green DNA, 72 h; series mostly up to 28.7 µM. The method in brief: as §2
Assay [9] has as its system W2. The assay is described as above. As to conditions: P. falciparum in erythrocytes, SYBR Green DNA, 72 h; series mostly up to 28.7 µM. The method in brief:
as §2

Inconclusive results are not listed. The source made the active and inactive calls. The call rests on the fitted dose curve; in most records, active means well fitted inhibition curve with a large enough effect; inconclusive means small, poorly fitted or top-dose-only effect; inactive means flat fitted curve, though single readings scatter.
Further: nearly all actives have a fitted effect of over 60% in size.

With `CCOc1ccccc1O[C@H](c1ccccc1)[C@H]1CNCCO1`, the result in assay [1], in assay [3] and in assay [5] was inactive. In addition, the max response in assay [2] is 2.57% (inactive); in assay [4] it was 1.71% (inactive).
Regarding `CC[C@]12CCCN3CCc4c(n(c5ccccc45)[C@@](O)(C(=O)OC)C1)[C@@H]32`, the compound was called inactive in assay [1], in [3], in assay [4] and in [5]. In addition, the max response in [2] was 0.673% (inactive).
Consider `NNC(=O)CP(=O)(c1ccccc1)c1ccccc1`, for which the Potency entry in [6], in assay [7] and in assay [8] was “inactive” each time. In addition, the max response in [1] was -0.948% (inactive); in assay [2] it was 0.687% (inactive); in assay [4] it was -3.5% (inactive). For the same compound, the compound was called inactive in [3] and in assay [5].
Regarding `CCCCCOC(=O)Nc1nc(=O)n([C@@H]2O[C@H](C)[C@@H](O)[C@H]2O)cc1F`, the call in [1], in [2], in [3] and in [5] was inactive. Besides, the max response in [4] was 3.66% (inactive).
For the compound `Cc1c(Cn2ccnc2)c2ccccc2n1CCC(=O)O`, the Potency entry in assay [6], in assay [7], in [8] and in [9] was “inactive” each time. For the same compound, the figures for the max response in assay [1], in [2] and in assay [4] were 0.62% (inactive), 1.95% (inactive) and 3.45% (inactive), respectively. The compound was called inactive in [3] and in assay [5].
On to `NC(=O)NC1NC(=O)NC1=O` (stereo not drawn), for which the compound was called inactive in assay [1], in assay [3], in assay [4] and in assay [5]. Moreover, the max response in [2] was -3.84% (inactive).
Consider `CN1C[C@@H]2C[C@H]1CN2c1cc2c(cc1F)c(=O)c(C(=O)O)cn2C1CC1`, for which, in assay [7], the Potency entry was “inactive”. Besides, the Potency in assay [9] was 0.953 µM (active). Besides, the max response is 2.35% (inactive) in assay [1], -22.9% (inactive) in assay [2] and -10.1% (inactive) in assay [4]. For the same compound, the compound was called inactive in assay [3]. Further, the outcome in assay [5] was “inactive [at 17.4 µM]”.
Take `CC(=O)NCc1c(I)c(NC(C)=O)c(I)c(C(=O)O)c1I`: the Potency entry in [6], in assay [7], in assay [8] and in assay [9] was “inactive” in each case. The max response in assay [1] is 3.86% (inactive); in assay [2], -1.82% (inactive); in assay [3], -5.93% (inactive); in assay [4] it was -4.33% (inactive).
For the compound `O=C(O)COC(=O)Cc1ccccc1Nc1c(Cl)cccc1Cl`, the Potency entry in assay [6], in assay [7], in [8] and in [9] was “inactive” in each case. In addition, the compound was classed as inactive in assay [1], in assay [3] and in assay [5]. The max response in [2] is -1.3% (inactive); in assay [4], 1.68% (inactive).
On to `CN1CC(=O)NC1=N`, for which the max response was -20.6% (inactive) in assay [1], -1.43% (inactive) in assay [3] and -1.3% (inactive) in assay [4]. Moreover, the outcome in assay [2] was inactive.
In the case of `CN1CCN(C(=O)C2CCCCC2)CC1`, the Potency entry in assay [6], in assay [7], in assay [8] and in [9] was “inactive” in each case. The outcome in assay [1], in assay [3] and in assay [5] was inactive. Besides, the max response is -2.32% (inactive) in [2] and -7.73% (inactive) in [4].
Take `COc1ccc(O)cc1`: the Potency result in [6], in [7], in assay [8] and in assay [9] was “inactive” throughout. The max response in assay [1] was -3.8% (inactive); in assay [3] it was -9.9% (inactive); in assay [4], -13.1% (inactive). For the same compound, the compound was called inactive in [2].
`CC(C)=CCC/C(C)=C/CO`: the Potency result in assay [6], in assay [7], in assay [8] and in assay [9] was “inactive” each time. Moreover, the result in [1] and in [2] was inactive. Also, the max response in assay [3] was -2.14% (inactive); in assay [4], -13.7% (inactive).
`CC(=O)N[C@@H](Cc1ccc(O)cc1)C(=O)O`: the Potency result in [6], in assay [7] and in [8] was “inactive” each time. Also, the figures for the max response in assay [1], in assay [2] and in assay [4] were -1.56% (inactive), -2.21% (inactive) and -2.52% (inactive), respectively. Also, the call in assay [3] and in assay [5] was inactive.
Take `Cc1c(C(=O)NCCO)[n+](=O)c2ccccc2n1[O-]`: the Potency result in assay [6], in assay [7], in assay [8] and in [9] was “inactive” throughout. In addition, the outcome in assay [1], in assay [3], in [4] and in assay [5] was inactive. In [2], the max response is 0.33% (inactive).
Regarding `O=C(O)c1ccc(OCCCOc2ccc(C(=O)O)cc2)cc1`, the Potency result in assay [6], in assay [7], in [8] and in [9] was “inactive” each time. For the same compound, the max response in [1] was -0.605% (inactive); in assay [2], -0.863% (inactive); in assay [3], -3.27% (inactive); in assay [4], 2.41% (inactive).
For the compound `CC(C)(C)NCC(O)COc1cccc2c1CCC(=O)N2` (stereo not drawn), the max response is 4.08% (inactive) in assay [1], -0.291% (inactive) in assay [2] and 3.67% (inactive) in assay [4]. Moreover, the outcome in [3] and in assay [5] was inactive.
On to `Cc1cc(=O)[nH]c(=S)[nH]1`, for which the Potency entry in [6], in [7], in assay [8] and in [9] was “inactive” throughout. Besides, the max response is 1.13% (inactive) in assay [1], -1.11% (inactive) in [2] and -13.5% (inactive) in [3]. Moreover, in assay [4], the outcome was inactive.
In the case of `O=C(O)Cc1cn(-c2ccccc2)nc1-c1ccc(Cl)cc1`, the Potency entry in assay [6], in [7], in assay [8] and in assay [9] was “inactive” throughout. Besides, the max response in assay [1] is 3.22% (inactive); in assay [3], -24% (inactive); in [4], 4.05% (inactive). In [2], the compound was classed as inactive.
`CO[C@@]1(NC(=O)C(C(=O)O)c2ccc(O)cc2)C(=O)N2C(C(=O)O)=C(CSc3nnnn3C)CO[C@@H]21` (stereo partly drawn): the max response was -2.58% (inactive) in [1], 1.05% (inactive) in assay [2] and -2.47% (inactive) in [4]. The call in [3] and in assay [5] was inactive.
Turning to `CCOC(N)=O`, the Potency result in assay [6], in assay [7], in [8] and in assay [9] was “inactive” in each case. The max response in assay [1] is 1.79% (inactive); in [2] it was -1.46% (inactive); in assay [3], -12.1% (inactive). Also, the call in [4] was inactive.
For the compound `C[C@@H]1O[C@@H](OC[C@H]2O[C@@H](Oc3c(-c4ccc(O)c(O)c4)oc4cc(O)cc(O)c4c3=O)[C@H](O)[C@@H](O)[C@@H]2O)[C@H](O)[C@H](O)[C@H]1O`, the Potency entry in assay [6], in assay [7], in assay [8] and in [9] was “inactive” each time. In addition, the max response is -4.29% (inactive) in [1], 2.78% (inactive) in assay [3] and -8.53% (inactive) in assay [4]. In addition, in assay [2], the compound was called inactive.
For the compound `CCCC(O)C(CC)CO` (stereo not drawn), the Potency entry in assay [6], in [7], in assay [8] and in [9] was “inactive” in each case. The max response in assay [1] was -3.08% (inactive); in assay [2], -1.45% (inactive); in assay [3] it was -9.38% (inactive). For the same compound, the result in assay [4] was inactive.
For `COc1ccccc1OCC(O)CO` (stereo not drawn), the call in assay [1], in assay [3], in assay [4] and in assay [5] was inactive. For the same compound, the max response in assay [2] is -2.29% (inactive).
As to `CCN(CC)CCOC(=O)C(c1ccccc1)c1ccccc1`, the Potency entry in [6], in [7] and in [8] was “inactive” each time. Further, the Potency in [9] is 7.57 µM (active). Also, the max response in [1] was 4.76% (inactive); in assay [2] it was -4.53% (inactive); in assay [3], -2.12% (inactive); in [4], -4.35% (inactive).
Consider `C[n+]1ccccc1/C=N/O`, for which the values for the max response in assay [1] and in [2] were -2.33% (inactive) and -5.72% (inactive), respectively. The result in [3], in [4] and in [5] was inactive.
